Compound activity deposited in PubChem by several laboratories.
ATG4B inhibitor = blocks human ATG4B protease cleavage of LC3 substrate | Q9Y4P1 | ATG4B cleavage of LC3-PLA2, NBD-HPC fluorescence, 1 h | inhibition, % at 8.33 µM | 340,000 tested, 0.51% active | AID 504462; in the data active = inhibition above about 40%
Target sequence (Q9Y4P1 whole entry, looked up): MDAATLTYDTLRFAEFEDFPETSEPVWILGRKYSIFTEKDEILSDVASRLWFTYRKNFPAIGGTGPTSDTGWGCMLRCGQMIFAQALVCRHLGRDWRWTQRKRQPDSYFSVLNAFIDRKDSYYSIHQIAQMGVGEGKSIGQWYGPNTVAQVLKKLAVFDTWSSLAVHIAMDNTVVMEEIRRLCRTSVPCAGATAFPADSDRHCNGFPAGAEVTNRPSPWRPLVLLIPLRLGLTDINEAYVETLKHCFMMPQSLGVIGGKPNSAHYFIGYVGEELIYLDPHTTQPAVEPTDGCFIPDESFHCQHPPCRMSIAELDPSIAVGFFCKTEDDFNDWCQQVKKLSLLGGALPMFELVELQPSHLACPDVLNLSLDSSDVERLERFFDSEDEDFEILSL
M1 PAM = positive allosteric modulators of human M1 muscarinic receptor. P11229. CHO-K1 hM1, Fluo-8 calcium fluorescence, ACh EC20; 0% = ACh EC20, 100% = maximal ACh. activation, % at 3 µM. 360,000 tested, 0.088% active; in the data active = activation above about 19%, passing the limit was not always enough
Myeloid diff MLP = promotes myeloid progenitor differentiation; 360,000 tested, 1% active; calls only at 10 µM; ER-HoxA9 myeloid progenitors, lysozyme-GFP differentiation, flow cytometry;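 active = normalized GFP-positive differentiation at or above the plate's own cutoff, the solvent-only control mean plus 3 SD; inconclusive = no clear call, values can overlap the other calls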;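 note: cells exposed to compound for four days before flow analysis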
M1 antag = blocks human M1 muscarinic receptor; P11229; CHO-K1 hM1, Fluo-8 calcium fluorescence, ACh EC80 antagonist; inhibition, % at 3 µM; 360,000 tested, 1.3% active; AID 588852;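 active = percent inhibition above its own plate's cutoff, namely the mean of that plate's compound wells plus 3 SD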;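 note: peak over basal fluorescence ratio during 140 s after agonist addition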
SKN-1 inh = blocks SKN-1 activity in C. elegans; AID 624304; 360,000 tested, 0.49% active; C. elegans VP596 Pgst-4::GFP/RFP ratio, acrylamide-induced, 24 h; inhibition, % at 21.8 µM;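 active = interference check ratio from 0.5 to 1.5 plus GFP to RFP signal ratio inhibition reaching or exceeding a fixed threshold, cut at about 30% in these data, passing the limit was not always enough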
M1 ag = human M1 muscarinic receptor agonism; P11229; CHO-K1 hM1, Fluo-8 calcium fluorescence, agonist mode; 0% DMSO, 100% acetylcholine EC100; activation, % at 3 µM; 360,000 tested, 0.33% active; AID 588814;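 active = activation above the run's mean compound activation plus 3 SD, cut at about 16% in these data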;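 note: peak over basal fluorescence ratio within a 140 s kinetic read after compound addition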
Myeloid diff CP1 = compounds promoting myeloid differentiation | shares compounds with Myeloid diff MLP | ER-HoxA9 myeloid progenitors, GFP/Mac1 double-positive flow | AID 651706 | 2,300 tested, 2% active | calls only;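 active = share of green or green-and-red cells above 9 and 9% in run 1 or 4 and 3% in run 2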
GFP autofluor = compound fluorescence in myeloid differentiation counter-screen; shares compounds with Myeloid diff MLP; fluorescence response, % (concentration not given with the values); ER-HoxA9 myeloid progenitors, no estrogen, GFP autofluorescence flow cytometry; vehicle wells 0%, positive control 100%; 2,300 tested, 7.4% active;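 active = over 5% cells positive for green fluorescent reporter, or over 2% positive for both it and APC stain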
Each line names hits and unclear results; the compound was inactive in the other large screens (follow-up assays come after a bar, where shown). A selection: hits, their analogues and other compounds. The true share with any hit is near 3.5%.

C[C@H](CO)N1C[C@H](C)[C@@H](CN(C)Cc2cccnc2)Oc2cc(-c3cccnc3)ccc2S1(=O)=O	none (no result: ATG4B inhibitor)
COC(=O)[C@]12CCCCC=C1N(Cc1ccccc1)C(=O)[C@H](CC(=O)N1CCCCC1)C2	none (no result: ATG4B inhibitor, M1 PAM, M1 antag, M1 ag)
Cc1ccc(C(=O)C(C)OC(=O)c2cc(=O)[nH]c3ccccc23)cc1 (centres undefined)	none
O=C(CCCN1C(=O)/C(=C/c2ccco2)SC1=S)Nc1cccc(C(=O)O)c1	none | Myeloid diff CP1 active | GFP autofluor inactive
COc1ccc(CNC(=O)c2cccc3c(-c4cnn(C)c4)coc23)cc1OC	none (no result: ATG4B inhibitor)
CCOC(=O)c1cn(Cc2cccc(Cl)c2)nn1	none
C=C[C@H]1CN2CC[C@H]1C[C@H]2[C@H](O)c1ccnc2ccc(OC)cc12	Myeloid diff MLP inconclusive
Cc1nc(NC(=O)c2ccc(Br)s2)sc1C(=O)N(C)C	none | Myeloid diff CP1 inactive | GFP autofluor inactive
COCOc1ccc(C=O)c(O)c1	none
COc1ccc(OC)c(NC(=O)C2(C)CCN2Cc2ccccc2OC(F)F)c1 (centres undefined)	none (no result: ATG4B inhibitor)
O=C(C1CCC(CNS(=O)(=O)c2ccccc2)CC1)N1CCOCC1 (centres undefined)	none
Cc1oc(-c2ccccc2)cc1C(=O)NCc1ccncc1	none
COc1cc(F)ccc1-c1csc(C(NC(C)=O)c2cccc(F)c2)n1 (centres undefined)	none (no result: ATG4B inhibitor)
O=C1c2ccc3c4c(ccc(c24)C(=O)N1NC(=O)C(F)(F)F)CC3	none
CC(CN1CCCCC1)OC(=O)c1ccc2c(c1)OCO2 (centres undefined)	none
CCOC(=O)c1ccc(NC(=O)c2c(N)n(Cc3ccccc3)c(=O)[nH]c2=O)cc1	none
CC(C)C(=O)N[C@@H]1c2ccccc2CC[C@H]1OCc1ccccc1	none
CC(C)(C)c1ccc(C(=O)NNC(=O)CCC(=O)Nc2ccccc2)cc1	Myeloid diff MLP active | Myeloid diff CP1 inactive | GFP autofluor inactive
O=C(CNC(=O)c1ccc(Br)o1)Nc1ccc(N2CCCCCC2)cc1	Myeloid diff MLP active | Myeloid diff CP1 inactive | GFP autofluor inactive
O=S(=O)(NC1CCN(Cc2ccccc2)CC1)c1cccc2cccnc12	none | Myeloid diff CP1 inactive | GFP autofluor inactive
CCOC(=O)c1c(N)c(C#N)cn1-c1ccccc1	none
O=c1[nH][nH]c(-c2ccccc2O)c1C(C[N+](=O)[O-])c1ccc(Cl)cc1Cl (centres undefined)	none | Myeloid diff CP1 inactive | GFP autofluor inactive
Cc1cccc(NS(=O)(=O)c2ccc(C)c(C(=O)NC3CCN(Cc4ccccc4)CC3)c2)c1	Myeloid diff MLP active | Myeloid diff CP1 inactive | GFP autofluor inactive
COc1cc(C(=O)OCC(=O)Nc2ccc(S(=O)(=O)N3CCCC3)cc2)cc(OC)c1OC	none
O=C(O)Cc1c[nH]c2ccc(O)cc12	none
O=Cc1sc(Nc2ccccc2)nc1Cl	Myeloid diff MLP active | Myeloid diff CP1 inactive | GFP autofluor 51.7
CC(C)(C)NNC(=S)Nc1ccc(S(=O)(=O)N2CCOCC2)cc1	none | Myeloid diff CP1 inactive | GFP autofluor inactive
CCN(C(=O)C(C)N1C(=O)/C(=C/c2cccs2)SC1=S)C1CCS(=O)(=O)C1 (centres undefined)	Myeloid diff MLP inconclusive
COc1ccc(CN=CC2=C(O)CNC2=O)cc1OC	none | Myeloid diff CP1 inactive | GFP autofluor inactive
CCN(CC(=O)Nc1ccc(C)c(S(=O)(=O)N2CCOCC2)c1)Cc1ccccc1	none
CCN(C(=O)CC(C)C)c1nnc(Cn2nnc3ccccc32)s1	none
Cc1nc(NCCc2ccc(S(N)(=O)=O)cc2)c2c3c(sc2n1)CCC3	none
CC1(c2nc3ccccc3[nH]2)CCCC2=Nc3ccccc3CN21 (centres undefined)	none (no result: ATG4B inhibitor, M1 PAM, M1 antag, M1 ag)
CCn1c(C(=O)N2CCCC(C(=O)NCCc3ccc(C)cc3)C2)cc2sccc21 (centres undefined)	none | Myeloid diff CP1 inactive | GFP autofluor inactive
COc1ccc(S(=O)(=O)N2C3CCC2CC(NC(=O)C2CC2)C3)cc1 (centres undefined)	none | Myeloid diff CP1 inactive | GFP autofluor inactive
COc1ccc(CNC(=O)N2CCN(c3cccc(C)c3C)CC2)cc1OC	none
COCc1cc(=O)[nH]c(Nc2nc3ccc(C)cc3o2)n1	none | Myeloid diff CP1 inactive | GFP autofluor inactive
CC(C)C#Cc1cnc2c(c1)C(=O)N([C@@H](C)CO)C[C@@H](C)[C@H](CN(C)Cc1cccc(F)c1)O2	none (no result: ATG4B inhibitor)
CC1CCc2c(sc3ncnc(SC(C)C(=O)NCC4CCCO4)c23)C1 (centres undefined)	none
O=C(CC1C(=O)NCCN1C(=O)Nc1ccccc1)Nc1cccc(C(F)(F)F)c1 (centres undefined)	Myeloid diff MLP active | Myeloid diff CP1 inactive | GFP autofluor inactive
Cc1ccc(S(=O)(=O)N2C[C@H]3[C@H]4C(=O)N(c5ccccc5)C(=O)[C@H]4CC(=O)[C@H]3[C@@H]2c2ccccc2F)cc1	none (no result: ATG4B inhibitor)
CC(C)(C)C(=O)/C=C1\SCC(=O)N1CC(=O)N1CCN(c2ccccc2)CC1	none | Myeloid diff CP1 inactive | GFP autofluor inactive
CCCCSc1nnc(CCCCCNC(=O)OC(C)(C)C)o1	Myeloid diff MLP active | Myeloid diff CP1 inactive | GFP autofluor inactive
CCCCOc1ccc(S(=O)(=O)NC(=O)C2(C)CCN2C(=O)c2cccc(F)c2)cc1 (centres undefined)	none (no result: ATG4B inhibitor)
CC(C)(C)c1ccc(C(=O)CC(=O)c2cc(Cl)ccc2O)cc1	none
Cc1ccc2c(c1)C(c1ccncc1)=NNC(c1ccc(F)cc1)=N2	none
CCC(NS(=O)(=O)c1cccs1)c1ccc(C)cc1 (centres undefined)	none
Cc1cc(=O)n2c3ccccc3n(CC(O)CN3CCN(CCO)CC3)c2c1C#N (centres undefined)	none
CCOc1cc(C(=O)Nc2ccc(C)cc2O)ccc1OCC(=O)N1CCOCC1	Myeloid diff MLP active | Myeloid diff CP1 inactive | GFP autofluor inactive
O=C(O)c1cc(NC(=O)C2CCCO2)cc(NC(=O)C2CCCO2)c1 (centres undefined)	Myeloid diff MLP active | Myeloid diff CP1 inactive | GFP autofluor inactive
CN(C)CCCOc1ccc(-c2ccc3nncn3c2)cn1	none (no result: ATG4B inhibitor)
CCOC(=O)[C@]12CCCC=C1N(Cc1ccc(Cl)cc1Cl)C(=O)[C@H](CC(=O)NCCc1ccccc1OC)C2	none (no result: ATG4B inhibitor, M1 PAM, M1 antag, M1 ag)
CC(C)CC1C(=O)N(Cc2cn(CC3CCCCC3)nn2)CCS(=O)(=O)N1Cc1ccc(-c2ccncc2)cc1 (centres undefined)	M1 ag 19.4 (no result: ATG4B inhibitor) | Myeloid diff CP1 inactive | GFP autofluor inactive
Cc1ccc2c(c1)N(C(=O)CCC(=O)NCc1cccc(Cl)c1)CC(C)O2 (centres undefined)	none
CN(C(=O)c1cccc(NC(=O)Cc2ccc(NC(=O)C3CCN(C(=O)C4CC4)CC3)cc2)c1)C1CCCCC1	none | Myeloid diff CP1 inactive | GFP autofluor inactive
O=C(CCN1CCN(c2ccccc2)CC1)Nc1ccccc1F	none | Myeloid diff CP1 inactive | GFP autofluor inactive
CC1(C(=O)Nc2cnc3ccccc3c2)CCN1CCOc1ccccc1 (centres undefined)	none (no result: ATG4B inhibitor)
CN(C)n1cccc1/C=C(\C#N)S(=O)(=O)c1ccc(Cl)cc1	none
